From PubChem BioAssay
The sample as a whole holds a higher share of hits than the screen did.
SARS PLP yeast: SARS-CoV PLP inhibition in yeast; S. cerevisiae expressing SARS-CoV PLpro, growth rescue; Potency, µM (top dose mostly 32.9 µM), for inactives: top-dose activity, positive = growth rescue, actives largely listed as activators; actives 0.19% (n = 330,000); AID 485353; calls by dose curve; note: potency is the fitted concentration of half-maximal effect; 0% is about no effect; nearly all actives have a fitted effect of over 55% in size
AmpC inh no detg: blocks E. coli AmpC beta-lactamase in detergent-free assay; AID 485341; actives 0.52% (n = 330,000); Potency, µM (top dose mostly 57.1 µM), for inactives: top-dose activity change, negative = inhibition, most hits filed as inhibitors; P00811; AmpC nitrocefin hydrolysis, absorbance 480 nm, 0.0001% Triton;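 note: potency is the fitted concentration of half-maximal effect; plate controls were no compound for no effect and no enzyme for full effect; nearly all actives have a fitted effect of over 20% in size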
Target sequence (P00811 whole entry, looked up): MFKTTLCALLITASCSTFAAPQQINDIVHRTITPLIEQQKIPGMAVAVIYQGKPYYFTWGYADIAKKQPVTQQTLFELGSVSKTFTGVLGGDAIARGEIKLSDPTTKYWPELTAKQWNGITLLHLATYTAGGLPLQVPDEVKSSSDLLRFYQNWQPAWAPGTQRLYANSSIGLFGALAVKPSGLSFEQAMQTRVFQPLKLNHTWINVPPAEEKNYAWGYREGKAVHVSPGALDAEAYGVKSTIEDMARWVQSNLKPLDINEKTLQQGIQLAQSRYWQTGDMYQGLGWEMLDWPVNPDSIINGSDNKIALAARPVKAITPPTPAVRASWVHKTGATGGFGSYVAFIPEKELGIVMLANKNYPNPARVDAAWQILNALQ
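20 mM phosphate pH 7.0 + 0.01% (detergent screen) or 0.0001% Triton X-100; 5.3 nM AmpC reagent; cpd preinc 15 min RT; nitrocefin (800 uM stock) to start; A480 q20 s × 4 min; Activity was normalised to no-enzyme and no-compound control wells.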
CHX counter: counter-screen hit for Shiga toxin inhibitors, cycloheximide; AID 2314; cell reporter, cycloheximide protein synthesis inhibition counterscreen; actives 12% (n = 300,000); max response, %; in the data active = max response mostly above about 13%, no sharp cut-off; inactive = mostly below about 14%; note: read at 38.3 µM for the half of the compounds with a filed dose; 0% is about no effect
AMA1 RON2 block: inhibitors of Plasmodium falciparum AMA1-RON2 interaction; AlphaScreen AMA1-biotinylated RON2 peptide binding; Potency, µM (highest dose often 58.2 µM), for inactives: top-dose activity change, negative = inhibition, hits mostly inhibitors; actives 0.2% (n = 360,000); AID 720542;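 note: potency is the fitted concentration of half-maximal effect; 0% = vehicle wells and -100% = peptide control; nearly all actives have a fitted effect of over 45% in size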
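AMA1 (3D7) with his tag at 25 nM final met compounds first, then biotinylated RON2 peptide at 25 nM; detection used donor plus acceptor beads, 10 µg/mL apiece, read by AlphaScreen after 30 min at room temperature.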
Shiga toxin inh: Shiga toxin inhibition | actives 9.2% (n = 290,000) | inhibition, % at 38.7 µM | Vero cells, Shiga toxin protein synthesis inhibition reporter | AID 2315; in the data active = inhibition mostly above about 28%, no sharp cut-off; inactive = mostly below about 43%; note: 0% is about no effect
AmpC detergent: AmpC beta-lactamase inhibition with detergent present | P00811 | AID 485294 | Potency, µM (titrated, usually from 114 µM), for the others: top-dose activity change, negative = inhibition, actives largely listed as inhibitors | actives 0.041% (n = 370,000) | AmpC hydrolysis of nitrocefin, absorbance 480 nm, 0.01% Triton;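 note: potency is the fitted concentration of half-maximal effect; 0% = no-compound wells and -100% = no-enzyme wells; nearly all actives have a fitted effect of over 25% in size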
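20 mM phosphate pH 7.0 + 0.01% (detergent screen) or 0.0001% Triton X-100; 5.3 nM AmpC reagent; cpd preinc 15 min RT; nitrocefin (800 uM stock) to start; A480 q20 s × 4 min; Activity was normalised to no-enzyme and no-compound control wells.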
* hit, by the source's call; ? = inconclusive; · = not tested or not shown; + = active, no number; [ ] = dose if it differs, or a comment. Unless noted, calls come from the whole dose curve; as a rule, active = well fitted curve in the direction sought with a large enough effect; inconclusive = small, poorly fitted or top-dose-only effect, or another doubt; inactive = no such curve, though single readings can be large; an effect the other way counts as inactive or inconclusive.

SMILES | SARS PLP yeast | AmpC inh no detg | CHX counter | AMA1 RON2 block | Shiga toxin inh | AmpC detergent
COc1ccc(-c2nc3ccccc3c(=O)n2CCN2CCOCC2)cc1 | -1.2% | -2.9% | 1.8 | -6.5% | 12.5 | -14.4%
NC(=O)c1cc(S(=O)(=O)N2CC=C(c3ccccc3)CC2)cs1 | -0.5% | -6.9% | -3.6 | 6.0% | -6.3 | 2.2%
COc1ccccc1N1CCN(C(CNC(=O)c2ccc3c(c2)OCO3)c2cccnc2)CC1 (configuration not stated) | -10.9% | 31.7% | 15.0* | -4.4% | 26.4 | ?
COc1ccccc1Nc1nc(N)nc(CN2CCCCC2)n1 | 3.0% | -6.4% | 7.7 | 17.6% | 26.6 | 3.2%
C=C(C)CSc1nc(N)c2c(C)c(C)sc2n1 | 19.6% | -28.4% | 18.9* | -5.9% | 47.7 | -11.8%
CCCCOc1ccc(-c2cn3ccccc3n2)cc1[N+](=O)[O-] | -31.1% | -8.9% | 62.0* | -6.9% | 103.4* | -1.9%
c1ccc2c(c1)nc1n2CCN1CCNC1CCCCC1 | 2.4% | 4.5% | -5.3 | 2.9% | -1.9 | -23.6%
O=C(COc1ccc2ccc(=O)oc2c1)NCc1ccccn1 | 2.1% | -1.8% | -2.4 | -4.5% | -10.8 | ?
Cc1cc(C)cc(OCC(=O)OCC(=O)c2ccc3c(c2)NC(=O)CO3)c1 | 0.4% | -16.5% | 4.7 | -9.7% | -12.0 | -7.3%
CC(C)(C)Nc1nc(OCC#N)nc(N2CCCCC2)n1 | -1.3% | 23.6% | -0.7 | -2.2% | 17.2 | -3.8%
CCCCC(=O)NC(c1ccc(C(C)C)cc1)c1ccc2cccnc2c1O (configuration not stated) | 7.08µM* | -35.3% | -3.0 | 83.0% | -2.8 | -12.6%
O=C(Nc1ccc2c(c1)oc1ccccc12)c1ccncc1 | -14.5% | -12.6% | 50.9* | 3.2% | 67.5* | 0.1%
Cc1cccc(-n2nnc3cnn(C)c3c2=O)c1 | 4.1% | -13.9% | -1.7 | 0.8% | 7.8 | 3.6%
Cc1ccc(CCN2CC(C(=O)NC3CCCC3)CC2=O)cc1 (configuration not stated) | 7.3% | 1.8% | -1.5 | 1.6% | -3.0 | -10.4%
N#CCSc1nnc2ccc3ccccc3n12 | -0.5% | -26.8% | 13.1* | 41.0% | + | 2.0%
Cc1ccc(-n2ncc3c(NCCO)ncnc32)cc1Cl | · | · | · | · | · | 1.6%
N#C/C(=C/c1ccco1)c1nc2ccccc2s1 | -28.9% | -2.8% | 94.4* | -1.8% | 118.6* | 12.2%
COc1cccc(NC(=O)c2cnc(SC)nc2C)c1 | -1.2% | -27.7% | 10.3 | 10.5% | 5.1 | 2.0%
CC(=O)Cc1nsc(NC(=O)c2ccc(-c3ccc(Cl)c(C(F)(F)F)c3)o2)n1 | -7.3% | -36.8% | -1.3 | 78.2% | 20.1 | ?
O=C(Nc1ccc(NC(=O)C2CCCCC2)nc1)c1cccs1 | -0.2% | -39.2% | 34.7* | -4.6% | 64.6* | -1.1%
CC(C)c1ccc(NC(=O)COc2ccccc2)cc1 | 0.2% | -24.2% | 48.6* | 8.9% | 62.3* | 2.1%
[O-][n+]1c2cc(C(F)(F)F)ccc2c2n1CCN=C2c1ccc(Cl)cc1 | 2.9% | 54.1% | · | 18.9% | · | -6.0%
C=CCOc1ccc(CNc2nccs2)cc1 | 5.0% | -23.5% | 22.3* | -2.7% | 55.0* | -0.4%
CCOc1ccc(-c2c(=O)n(OCC)c3ccccc3[n+]2[O-])cc1 | -0.6% | -22.9% | 23.5* | 4.8% | 25.5 | -3.6%
COC(=O)[C@H]1C[C@H](OC(=O)NC2CCCC2)[C@@]2(O)CN(S(=O)(=O)c3ccc(C)cc3)CC2[C@H]1C(=O)OC (some centres not stated) | · | · | · | 17.0% | · | ·
SMILES | SARS PLP yeast | AmpC inh no detg | CHX counter | AMA1 RON2 block | Shiga toxin inh | AmpC detergent
COc1ccccc1C(=O)Nc1nc(-c2ccc3c(c2)OCCO3)cs1 | 0.9% | -35.5% | 27.9* | -5.5% | 56.7* | 11.5%
CC(C)C1Oc2ccccc2C(=O)N(CC(=O)c2ccc3c(c2)OCCO3)C1=O (configuration not stated) | -0.7% | -41.4% | 47.4* | -8.7% | 91.5* | ?
O=C(OCc1c(-c2ccccc2)ncc2ccccc12)c1ccc(C(F)(F)F)cc1 | 0.1% | -12.8% | · | 3.3% | · | ·
CCOc1ccc(/C=N/N(C)c2ccccc2)cc1OC | -3.5% | 52.1% | 24.8* | ? | 63.8* | ?
Clc1ccc(SCCCCN2CCOCC2)cc1 | -33.5% | -1.7% | 10.9 | 4.3% | 35.3 | 0.2%
Cc1cccc(NC(=O)CSc2nsc(SCC(=O)Nc3cccc(C)c3)c2C#N)c1 | 12.9% | -39.3% | 11.7* | 1.1% | 12.5 | 1.3%
Cc1cc(C)n(C(=O)/C=C/c2cccs2)n1 | 1.3% | -5.8% | 28.6* | -3.4% | 64.4* | -0.3%
O=C(COc1ccc(F)cc1F)Nc1cccnc1 | -4.3% | -3.3% | 14.4 | -12.9% | 14.8 | 5.3%
COc1cccc(/C=C2/NC(=O)NC2=O)c1OCC(=O)Nc1ccccc1 | 0.7% | -11.5% | -2.1 | -8.3% | -3.7 | -12.2%
Clc1cccc(N/N=C/c2ccc(N3CCOCC3)s2)c1 | -58.6% | -22.2% | 22.8* | ? | 17.5 | -14.2%
O=C(Nc1nccs1)c1ccc(-c2ccc([N+](=O)[O-])cc2)o1 | -0.7% | -23.0% | 25.6* | 36.4% | 120.0* | 2.6%
O=C(N/N=C/c1cccc(C(F)(F)F)c1)c1ccc(O)cc1 | 0.3% | -27.2% | 13.6 | -3.4% | 98.8 | -4.6%
O=C(Nc1nc2c(ccc3ccccc32)s1)c1cc([N+](=O)[O-])ccc1N1CCOCC1 | 1.9% | -4.1% | 44.6* | · | 73.4* | 3.0%
NC(=O)CCn1c2ccccc2c2ccccc21 | 0.3% | 2.5% | 1.3 | -4.3% | 9.3 | 2.8%
C=CCNc1nc(-c2ccc3c(c2)OCCO3)cs1 | · | · | · | -9.7% | · | ·
CC1CCCCC1NC(=O)c1cc2ccccc2o1 (configuration not stated) | 9.9% | -17.7% | 34.7* | -3.7% | 35.4* | -15.9%
C=CCNc1nc(-c2cc3ccccc3o2)cs1 | -41.8% | -25.5% | 40.0* | -23.0% | 36.4 | -8.0%
CN(CCOc1ccc(-c2ccn(S(=O)(=O)c3c(Cl)cccc3Cl)n2)cc1)c1ccccn1 | ? | -17.5% | 1.6 | -2.2% | -12.6 | -23.4%
CCCOc1ccc(S(=O)(=O)NNC(=O)c2cc3ccccc3o2)cc1 | -10.2% | -33.3% | 13.6* | 6.8% | 11.6 | -4.0%
CN(C(=O)CCc1nc2ccccc2s1)c1ccccc1 | -16.6% | -9.4% | 21.3* | 2.8% | 0.6 | -2.0%
O=C(Nc1ccccc1F)N(Cc1ccc(F)cc1)Cc1nc2ccccc2c(=O)[nH]1 | -1.0% | 145.1% | 4.2 | 69.9% | 7.9 | -2.9%
O=C(COC(=O)c1ccccc1)Nc1ccccc1Br | -0.2% | -23.8% | 39.6* | 6.3% | 64.7* | 1.2%
Cc1ccc(-c2nc(-c3ccc(Cl)cc3)sc2CC(=O)O)c(C)c1 | -0.8% | -24.6% | 28.5* | 10.2% | 6.7 | 1.3%
O=C(CN1CCCCC1)Nc1nc(-c2ccccc2)cs1 | 5.9% | -16.3% | 34.6* | 3.3% | 35.0* | -2.7%
Cc1cc(C)c2oc(-c3ccc(C)c(NC(=S)NC(=O)c4cccs4)c3)nc2c1 | -1.2% | -12.0% | 17.5* | 2.0% | 38.8* | 0.9%
CC1CCN(C(=O)CSc2nnc3ccccn23)CC1 | -1.7% | -10.3% | · | -5.9% | · | ·
